For 13 compounds, growth results are on record in PubChem BioAssay (NCI).

Values joined by “and” are separate entries in the source; they are usually repeats but may differ in a detail not shown here. Equal values may be shown once. This is part of a sample that, as a whole, favours compounds with a hit. Of some 83,000 tested, about 20% had one in any assay.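 The endpoint reported here, percent growth, reads 100 for growth as untreated, 0 for no net growth and -100 for all cells dead.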 A number with no mark means an inactive call. Active and inactive are the calls of the source. How the source made its calls: active means growth percent below 10; inactive means the rest.

The assay concerns MDA-MB-435 melanoma. The experiment in a line: NCI-60 one-dose screen, 48 h (100 = growth as untreated, 0 = no growth, -100 = all killed). The following applies: 10 µM unless noted.
On to `O=C(CSc1nnc(-c2ccc(-c3nc4ccc(Cl)cc4[nH]3)cc2)o1)Nc1ccc(Cl)cc1`, for which the growth was 8.45% (active). `COc1ccc(-n2c(NC(=O)N3CCN(C)CC3)c(C#N)c3ccccc32)cc1`: the growth was 71.7%. Under `N#Cc1c(NC(=O)N2CCOCC2)n(-c2ccc(OC(F)(F)F)cc2)c2cc(F)ccc12` stands 92.4%; under `COc1ccc(-c2nc3ccccc3n2CC(=O)N=Nc2c(O)[nH]c3ccc(Br)cc23)cc1`, 23.3%. Take `O=C1Nc2ccccc2/C1=C/C(=O)c1cc2ccccc2oc1=O`: the growth is 110%. With `COc1sc(/C=N/NC(=O)c2[nH]c3ccc(Br)cc3c2-c2ccccc2)cc1Br` the figure was -26.5% (active); with `CSc1ccc(OCc2nc3ccccc3n2-c2cccc(NS(C)(=O)=O)c2)cc1`, 105% and 98.3%. For `O=C(NNC(=O)c1ccc(OCc2nc3ccc(Cl)cc3[nH]2)cc1)Nc1ccc(Cl)c(Cl)c1`, the growth is 26.7%. Take `COc1cc(C2CC(c3ccc(F)cc3)=Nc3c(N)nc(N)nc3N2)ccc1Oc1nc(Nc2ccc(F)cc2)nc(N(C)C)n1` (stereo not drawn): the growth was 47%. `NC1(c2ccc(-c3ccc4ncnc(NCc5ccccc5)c4c3)cn2)COC1`: the growth was 106% and 107%.

As for `C#CCN(C)CCCOc1ccc(N(CC)C(=O)c2cc(C(C)C)c(O)cc2O)cc1Cl`, the growth is -26.1% (active).

On to `C#CCCCNCCNc1ccnc2cc(Cl)ccc12`, for which the growth was 59.7%. Consider `COc1cc(CNC(=O)C[C@H](C)CCC=C(C)C)ccc1OCc1cn(-c2ccccc2F)nn1`, for which the growth is 100%.
